Assay results reported in the supplement of paper PMC11732987, “Enantioselective OTUD7B fragment discovery through chemoproteomics screening and high-throughput optimisation” (Communications Chemistry, 2025).

Columns and labels:
Assay in all cases: log2 ratio of Biotin-Ahx-Ub-VS probe labelling (fragment/DMSO); higher = less target engagement (more negative = stronger competition), active = hit call of the paper (q ≤ 0.05, log2 ratio ≤ -1)
Conditions in all cases: compound concentration: 200 uM; treatment time: 3 h
[1] = molecular target: USP34 (UniProt Q70CQ2)
In short: (§1)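 Global-median-normalised Spectronaut label-free quantities were compared by unpaired t-test, and values are average log2 ratios of fragment over vehicle. Only proteins with ≥2 unique peptides were used. HEK293T lysate (495 µg per sample) was treated in triplicate with fragment at 200 µM or vehicle for 3 h and then with Biotin-Ahx-Ub-VS at 0.5 µM final for 1 h. Labelled DUBs were then NeutrAvidin-enriched, digested with LysC and trypsin, and run by diaPASEF LC-MS/MS.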

[2] = molecular target: T1, USP36 (UniProt Q9P275)
T1 sequence (whole entry): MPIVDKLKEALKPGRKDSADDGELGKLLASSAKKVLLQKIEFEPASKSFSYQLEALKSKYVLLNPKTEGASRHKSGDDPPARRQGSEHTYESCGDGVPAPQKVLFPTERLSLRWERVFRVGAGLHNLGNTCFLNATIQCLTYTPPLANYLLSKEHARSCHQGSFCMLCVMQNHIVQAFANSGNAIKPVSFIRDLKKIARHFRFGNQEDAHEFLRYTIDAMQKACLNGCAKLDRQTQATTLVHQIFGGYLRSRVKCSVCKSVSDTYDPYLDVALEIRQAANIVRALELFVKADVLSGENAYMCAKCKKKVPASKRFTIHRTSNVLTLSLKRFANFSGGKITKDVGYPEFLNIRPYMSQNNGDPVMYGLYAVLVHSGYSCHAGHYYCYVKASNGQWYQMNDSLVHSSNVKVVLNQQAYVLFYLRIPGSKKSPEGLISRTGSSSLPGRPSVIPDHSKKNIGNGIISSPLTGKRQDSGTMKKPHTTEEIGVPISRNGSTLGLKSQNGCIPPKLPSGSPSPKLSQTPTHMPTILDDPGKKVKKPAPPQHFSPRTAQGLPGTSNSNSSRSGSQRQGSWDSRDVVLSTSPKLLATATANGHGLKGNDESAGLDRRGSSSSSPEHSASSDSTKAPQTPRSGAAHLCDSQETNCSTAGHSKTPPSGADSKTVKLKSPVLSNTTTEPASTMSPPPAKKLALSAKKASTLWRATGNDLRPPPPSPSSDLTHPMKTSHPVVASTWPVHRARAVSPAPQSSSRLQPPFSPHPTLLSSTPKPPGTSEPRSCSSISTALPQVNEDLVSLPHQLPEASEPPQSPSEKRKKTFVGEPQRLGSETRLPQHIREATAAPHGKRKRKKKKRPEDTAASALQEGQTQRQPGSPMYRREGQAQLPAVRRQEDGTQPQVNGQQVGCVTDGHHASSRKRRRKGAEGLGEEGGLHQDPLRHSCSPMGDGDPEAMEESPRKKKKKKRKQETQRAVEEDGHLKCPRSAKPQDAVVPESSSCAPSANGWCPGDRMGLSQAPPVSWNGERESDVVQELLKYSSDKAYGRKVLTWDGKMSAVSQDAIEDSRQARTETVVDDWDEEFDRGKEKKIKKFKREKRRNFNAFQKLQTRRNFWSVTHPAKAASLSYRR
In short: as §1

[3] = molecular target: T2, USP38 (UniProt Q8NB14)
T2 sequence (whole entry): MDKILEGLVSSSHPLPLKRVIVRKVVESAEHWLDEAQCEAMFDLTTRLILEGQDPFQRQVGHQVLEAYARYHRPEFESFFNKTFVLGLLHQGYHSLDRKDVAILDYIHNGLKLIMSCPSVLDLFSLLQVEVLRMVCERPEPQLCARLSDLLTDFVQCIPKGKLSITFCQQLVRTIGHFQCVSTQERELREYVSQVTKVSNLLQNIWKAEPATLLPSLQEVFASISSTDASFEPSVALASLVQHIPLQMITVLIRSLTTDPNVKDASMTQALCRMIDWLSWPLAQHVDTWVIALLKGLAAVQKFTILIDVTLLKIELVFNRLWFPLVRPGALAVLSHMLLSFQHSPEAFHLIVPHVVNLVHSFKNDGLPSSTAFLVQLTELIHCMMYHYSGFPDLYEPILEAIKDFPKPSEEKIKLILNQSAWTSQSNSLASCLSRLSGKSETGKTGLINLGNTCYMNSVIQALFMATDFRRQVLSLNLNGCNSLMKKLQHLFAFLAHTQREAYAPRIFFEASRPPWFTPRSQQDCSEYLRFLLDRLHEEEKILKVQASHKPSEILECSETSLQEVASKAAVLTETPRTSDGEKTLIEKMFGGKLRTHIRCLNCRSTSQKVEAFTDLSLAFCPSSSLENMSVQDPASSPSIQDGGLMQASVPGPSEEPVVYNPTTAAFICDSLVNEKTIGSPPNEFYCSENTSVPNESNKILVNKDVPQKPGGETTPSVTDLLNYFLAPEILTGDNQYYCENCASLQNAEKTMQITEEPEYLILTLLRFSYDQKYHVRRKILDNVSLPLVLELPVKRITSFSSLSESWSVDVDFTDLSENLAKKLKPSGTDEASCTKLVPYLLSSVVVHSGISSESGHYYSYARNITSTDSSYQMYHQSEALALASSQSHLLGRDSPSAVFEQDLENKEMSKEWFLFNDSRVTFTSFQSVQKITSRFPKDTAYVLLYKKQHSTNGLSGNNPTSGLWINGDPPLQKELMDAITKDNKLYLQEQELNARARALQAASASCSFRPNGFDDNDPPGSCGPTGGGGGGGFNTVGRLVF
In short: as §1

[4] = molecular target: T3, USP39 (UniProt Q53GS9)
T3 sequence (whole entry): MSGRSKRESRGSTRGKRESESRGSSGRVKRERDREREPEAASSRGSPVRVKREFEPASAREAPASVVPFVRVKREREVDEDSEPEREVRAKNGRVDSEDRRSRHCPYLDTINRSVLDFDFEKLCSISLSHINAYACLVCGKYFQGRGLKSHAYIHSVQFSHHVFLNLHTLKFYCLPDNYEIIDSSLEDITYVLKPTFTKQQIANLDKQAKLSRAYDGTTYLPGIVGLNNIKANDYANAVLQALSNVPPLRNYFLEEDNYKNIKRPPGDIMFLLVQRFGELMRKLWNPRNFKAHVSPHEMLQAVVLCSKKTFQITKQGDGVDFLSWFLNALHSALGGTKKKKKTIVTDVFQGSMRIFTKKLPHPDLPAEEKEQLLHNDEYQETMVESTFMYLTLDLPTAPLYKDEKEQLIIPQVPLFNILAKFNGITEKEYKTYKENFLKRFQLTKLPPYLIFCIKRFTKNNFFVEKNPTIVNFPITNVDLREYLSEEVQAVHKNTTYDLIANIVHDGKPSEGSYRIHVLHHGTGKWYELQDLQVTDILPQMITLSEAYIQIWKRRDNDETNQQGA
In short: as §1

[5] = molecular target: T4, USP4 (UniProt Q13107)
T4 sequence (whole entry): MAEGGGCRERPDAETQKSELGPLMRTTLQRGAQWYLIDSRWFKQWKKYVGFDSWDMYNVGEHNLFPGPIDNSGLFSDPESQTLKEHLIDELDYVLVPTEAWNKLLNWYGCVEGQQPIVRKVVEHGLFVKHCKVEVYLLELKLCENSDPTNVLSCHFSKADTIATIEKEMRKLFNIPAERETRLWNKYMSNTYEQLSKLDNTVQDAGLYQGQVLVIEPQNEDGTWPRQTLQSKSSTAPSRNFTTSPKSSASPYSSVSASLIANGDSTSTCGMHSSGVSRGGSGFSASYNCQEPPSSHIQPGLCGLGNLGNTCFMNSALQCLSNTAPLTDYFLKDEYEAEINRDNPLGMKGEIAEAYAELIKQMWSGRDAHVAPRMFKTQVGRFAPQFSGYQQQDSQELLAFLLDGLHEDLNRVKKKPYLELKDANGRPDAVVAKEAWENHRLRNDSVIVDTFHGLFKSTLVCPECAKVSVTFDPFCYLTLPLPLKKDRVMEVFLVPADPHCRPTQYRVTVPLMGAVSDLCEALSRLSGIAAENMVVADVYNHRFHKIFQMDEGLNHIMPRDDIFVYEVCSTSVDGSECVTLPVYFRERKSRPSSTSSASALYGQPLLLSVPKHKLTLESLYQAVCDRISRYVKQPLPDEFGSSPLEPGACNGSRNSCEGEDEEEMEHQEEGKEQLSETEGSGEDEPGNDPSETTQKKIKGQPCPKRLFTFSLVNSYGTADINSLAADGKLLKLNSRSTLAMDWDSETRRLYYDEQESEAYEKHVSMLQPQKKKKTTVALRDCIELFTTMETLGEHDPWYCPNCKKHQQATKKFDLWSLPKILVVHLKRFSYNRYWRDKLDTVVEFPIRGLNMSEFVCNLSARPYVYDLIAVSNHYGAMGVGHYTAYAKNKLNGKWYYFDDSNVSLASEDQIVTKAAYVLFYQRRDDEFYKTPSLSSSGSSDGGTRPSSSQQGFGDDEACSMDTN
In short: as §1

Measured: log2 ratio of Biotin-Ahx-Ub-VS probe labelling

Chain of USP34 (Q70CQ2 whole entry, the tested form may be a part): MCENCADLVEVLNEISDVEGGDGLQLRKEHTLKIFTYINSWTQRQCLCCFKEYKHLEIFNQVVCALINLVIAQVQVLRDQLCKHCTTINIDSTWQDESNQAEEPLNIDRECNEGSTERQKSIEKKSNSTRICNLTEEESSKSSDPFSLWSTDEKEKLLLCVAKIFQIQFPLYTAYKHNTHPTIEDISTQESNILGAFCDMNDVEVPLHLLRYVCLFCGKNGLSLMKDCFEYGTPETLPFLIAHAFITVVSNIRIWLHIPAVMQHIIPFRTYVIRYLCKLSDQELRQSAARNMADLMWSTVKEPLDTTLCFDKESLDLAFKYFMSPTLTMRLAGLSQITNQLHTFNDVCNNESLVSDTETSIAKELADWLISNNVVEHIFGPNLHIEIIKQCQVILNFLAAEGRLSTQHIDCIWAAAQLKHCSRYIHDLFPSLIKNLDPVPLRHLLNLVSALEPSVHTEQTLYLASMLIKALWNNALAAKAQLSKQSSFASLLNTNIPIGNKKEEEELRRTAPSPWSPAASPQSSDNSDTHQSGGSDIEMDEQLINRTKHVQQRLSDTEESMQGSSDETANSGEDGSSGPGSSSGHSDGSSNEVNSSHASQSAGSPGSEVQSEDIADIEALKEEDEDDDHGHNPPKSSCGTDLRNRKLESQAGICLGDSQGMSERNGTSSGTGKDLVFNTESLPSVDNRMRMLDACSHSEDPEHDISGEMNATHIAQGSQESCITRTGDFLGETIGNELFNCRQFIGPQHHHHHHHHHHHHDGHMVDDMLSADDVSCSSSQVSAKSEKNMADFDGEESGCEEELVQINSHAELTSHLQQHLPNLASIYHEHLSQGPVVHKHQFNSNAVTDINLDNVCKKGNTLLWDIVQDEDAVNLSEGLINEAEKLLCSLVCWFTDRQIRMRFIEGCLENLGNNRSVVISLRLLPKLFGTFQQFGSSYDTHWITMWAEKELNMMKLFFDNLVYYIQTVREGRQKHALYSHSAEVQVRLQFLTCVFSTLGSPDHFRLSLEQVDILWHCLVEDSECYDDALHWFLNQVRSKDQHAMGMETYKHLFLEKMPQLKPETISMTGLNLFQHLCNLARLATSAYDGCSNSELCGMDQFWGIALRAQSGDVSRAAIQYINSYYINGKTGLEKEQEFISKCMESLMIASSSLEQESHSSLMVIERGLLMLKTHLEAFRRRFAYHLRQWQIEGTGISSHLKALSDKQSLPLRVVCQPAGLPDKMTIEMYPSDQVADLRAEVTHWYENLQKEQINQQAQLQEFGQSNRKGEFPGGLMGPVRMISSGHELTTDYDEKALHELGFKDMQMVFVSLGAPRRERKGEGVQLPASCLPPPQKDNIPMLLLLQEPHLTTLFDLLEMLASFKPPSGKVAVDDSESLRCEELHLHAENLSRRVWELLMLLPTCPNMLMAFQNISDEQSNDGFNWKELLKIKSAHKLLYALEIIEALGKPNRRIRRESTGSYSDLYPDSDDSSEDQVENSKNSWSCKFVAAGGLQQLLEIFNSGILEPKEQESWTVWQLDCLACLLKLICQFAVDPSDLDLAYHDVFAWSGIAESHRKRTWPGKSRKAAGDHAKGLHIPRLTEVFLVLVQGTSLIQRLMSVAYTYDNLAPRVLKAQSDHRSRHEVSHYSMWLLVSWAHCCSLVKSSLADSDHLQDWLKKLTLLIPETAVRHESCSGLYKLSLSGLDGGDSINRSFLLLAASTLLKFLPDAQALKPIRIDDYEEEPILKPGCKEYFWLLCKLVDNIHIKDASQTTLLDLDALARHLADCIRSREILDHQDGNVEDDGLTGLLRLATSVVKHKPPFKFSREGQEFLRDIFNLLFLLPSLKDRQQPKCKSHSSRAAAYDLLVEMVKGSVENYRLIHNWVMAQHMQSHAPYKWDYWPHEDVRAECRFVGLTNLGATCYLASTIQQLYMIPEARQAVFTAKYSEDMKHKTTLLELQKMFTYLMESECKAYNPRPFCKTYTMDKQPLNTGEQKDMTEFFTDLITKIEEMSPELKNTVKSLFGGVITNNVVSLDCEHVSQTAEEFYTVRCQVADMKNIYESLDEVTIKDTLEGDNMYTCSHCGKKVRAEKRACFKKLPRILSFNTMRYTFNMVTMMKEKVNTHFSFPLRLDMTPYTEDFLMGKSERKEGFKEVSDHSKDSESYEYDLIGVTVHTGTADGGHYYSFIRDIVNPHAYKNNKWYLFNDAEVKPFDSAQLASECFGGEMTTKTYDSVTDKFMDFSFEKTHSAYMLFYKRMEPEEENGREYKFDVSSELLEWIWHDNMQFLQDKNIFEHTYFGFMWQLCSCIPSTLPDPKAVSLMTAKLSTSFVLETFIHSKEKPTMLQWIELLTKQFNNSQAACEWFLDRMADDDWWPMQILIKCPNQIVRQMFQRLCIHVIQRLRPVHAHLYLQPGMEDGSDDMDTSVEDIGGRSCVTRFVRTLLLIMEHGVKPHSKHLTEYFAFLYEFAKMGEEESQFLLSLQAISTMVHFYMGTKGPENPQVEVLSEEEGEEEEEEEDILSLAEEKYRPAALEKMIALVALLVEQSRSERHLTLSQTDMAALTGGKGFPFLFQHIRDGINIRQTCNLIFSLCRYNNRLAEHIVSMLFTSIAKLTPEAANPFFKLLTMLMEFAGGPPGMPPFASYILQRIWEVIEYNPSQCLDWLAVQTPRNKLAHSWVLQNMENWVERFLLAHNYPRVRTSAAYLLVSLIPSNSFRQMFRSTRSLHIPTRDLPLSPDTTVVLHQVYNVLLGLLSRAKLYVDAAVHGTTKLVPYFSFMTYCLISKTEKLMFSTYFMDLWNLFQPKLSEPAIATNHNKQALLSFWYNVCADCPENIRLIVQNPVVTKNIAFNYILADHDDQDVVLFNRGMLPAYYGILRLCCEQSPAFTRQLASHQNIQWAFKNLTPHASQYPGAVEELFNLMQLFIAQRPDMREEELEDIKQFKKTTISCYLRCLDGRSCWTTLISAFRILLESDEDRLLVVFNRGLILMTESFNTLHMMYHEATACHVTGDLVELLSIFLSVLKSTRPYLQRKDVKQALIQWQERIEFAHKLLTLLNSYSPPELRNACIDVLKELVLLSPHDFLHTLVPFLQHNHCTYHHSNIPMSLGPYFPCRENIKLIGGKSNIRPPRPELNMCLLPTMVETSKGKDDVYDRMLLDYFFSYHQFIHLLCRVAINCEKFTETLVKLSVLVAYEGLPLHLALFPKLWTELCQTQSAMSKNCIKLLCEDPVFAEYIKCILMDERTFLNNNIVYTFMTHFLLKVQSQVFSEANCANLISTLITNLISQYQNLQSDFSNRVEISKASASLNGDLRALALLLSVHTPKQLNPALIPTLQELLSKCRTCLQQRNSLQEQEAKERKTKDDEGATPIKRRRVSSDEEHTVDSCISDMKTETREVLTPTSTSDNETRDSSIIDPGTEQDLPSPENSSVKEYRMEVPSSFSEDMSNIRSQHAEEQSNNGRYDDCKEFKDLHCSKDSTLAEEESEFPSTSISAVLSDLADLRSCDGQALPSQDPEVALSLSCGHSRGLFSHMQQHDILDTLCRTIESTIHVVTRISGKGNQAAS

Cc1cccc(C)c1NC(=O)CCl
inactive: [1] -0.0998 | [2] -0.33 | [3] -0.0307 | [4] 0.204 | [5] -0.132
